Inconclusive results are not listed. The source made the active and inactive calls. How the source made its calls, unless noted: active means hit-call score of the fitted dose curve at least 0.9, where 1 is the maximum; inactive means score below 0.9.
Legend:
[1] = read-out: Monocyte Chemoattractant Protein-1 (MCP1), CCL2 (gene 6347); assay: BSK_SAg_MCP1: BioMAP Diversity Plus: SAg Assay for Monocyte Chemoattractant Protein-1 (MCP1) Biomarker Activity (AID 2283090); settings: primary human HUVEC with PBMC; actives raise or lower the signal
Method in brief: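 MCP-1 levels in the endothelial–PBMC SAg co-culture were quantified by ELISA at 24 h post-dosing; both increases and decreases versus DMSO scored. Cytotoxicity monitored by SRB total protein in parallel cultures.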

[2] = read-out: E-selectin (Homo sapiens) (UniProt P16581); assay: BSK_SAg_Eselectin: BioMAP Diversity Plus: SAg Assay for Eselectin Biomarker Activity (AID 2283091); settings: primary human HUVEC with PBMC; actives raise or lower the signal
Method in brief: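 Co-culture: HUVEC + PBMC. Dose compound; 24 h. ELISA for E-selectin. Bidirectional fit vs DMSO.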

[3] = read-out: Monokine induced gamma interferon (MIG), CXCL9 (gene 4283); assay: BSK_SAg_MIG: BioMAP Diversity Plus: SAg Assay for Monokine induced gamma interferon (MIG) Biomarker Activity (AID 2283092); settings: primary human HUVEC with PBMC; actives raise or lower the signal
Method in brief: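 Measures CXCL9 protein by ELISA in a human vascular primary-cell co-culture (umbilical vein endothelium with PBMC) 24 h after chemical addition. Activity is scored up or down from the DMSO control.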

[4] = BSK_SAg_PBMCCytotoxicity: PBMC Cytotoxicity Assessment in the BioMAP Diversity Plus: SAg Assay (AID 2283093); settings: primary human HUVEC with PBMC;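 further: PBMC viability measured as Alamar Blue reduction fluorescence at 546/580 nm; fitted both ways against DMSO so a hit may be loss or gain of signal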;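 on AC50: PBMC superantigen activated with SEB plus TSST-1 one hour after compound addition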
Method in brief: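 Compound added to 75,000 PBMC/well for 1 h; SEB and TSST-1 then added at 20 ng/mL final each; 90 h incubation; Alamar Blue 6 h; read 546/580 nm ex/em. Activity fitted bidirectionally relative to DMSO baseline.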

[5] = read-out: Interleukin-8 (IL8), CXCL8 (gene 3576); assay: BSK_SAg_IL8: BioMAP Diversity Plus: SAg Assay for Interleukin-8 (IL8) Biomarker Activity (AID 2283094); settings: primary human HUVEC with PBMC; actives raise or lower the signal
Method in brief: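 Human umbilical vein endothelial cells co-cultured with peripheral blood mononuclear cells; IL-8 measured by ELISA 24 h after chemical dosing. Bidirectional concentration-response fitting used DMSO as negative control and activity baseline.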

[6] = BSK_SAg_SRB: Viability Assessment in the BioMAP Diversity Plus: SAg Assay (AID 2283096); settings: primary human HUVEC with PBMC;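 further: cells read one day after compound addition; hits may be either gain or loss of signal compared with DMSO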
Method in brief: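 Total protein by sulforhodamine B staining, 24 h after dosing, in HUVEC–PBMC co-culture; DMSO-referenced bidirectional fitting.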

[7] = molecular target: human CYP19A1, CYP19A1 (gene 1588) (UniProt P11511); assay: NVS_ADME_hCYP19A1: NovaScreen (NVS) CYP450-related Enzyme Activity (ADME) Assay for human CYP19A1 (AID 2283098; active means hit-call score of the fitted dose curve at least 0.9, where 1 is the maximum)
Chain of human CYP19A1, CYP19A1 (gene 1588) (P11511 whole entry, looked up): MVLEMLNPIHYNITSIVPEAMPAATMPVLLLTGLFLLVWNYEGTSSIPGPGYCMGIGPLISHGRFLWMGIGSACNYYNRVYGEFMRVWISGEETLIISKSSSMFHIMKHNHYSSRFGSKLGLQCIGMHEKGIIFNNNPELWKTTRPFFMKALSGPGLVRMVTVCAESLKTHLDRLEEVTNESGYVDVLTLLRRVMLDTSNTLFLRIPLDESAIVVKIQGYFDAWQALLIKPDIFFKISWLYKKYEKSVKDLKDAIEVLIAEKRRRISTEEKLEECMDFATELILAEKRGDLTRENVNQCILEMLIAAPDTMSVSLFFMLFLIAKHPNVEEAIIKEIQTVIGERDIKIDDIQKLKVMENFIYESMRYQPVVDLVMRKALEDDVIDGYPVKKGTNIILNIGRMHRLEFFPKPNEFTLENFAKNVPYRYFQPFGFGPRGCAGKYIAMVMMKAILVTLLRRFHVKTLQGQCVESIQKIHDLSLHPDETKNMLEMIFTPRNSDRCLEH
Method in brief: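 Biochem, cell-free; recombinant enzyme + specific substrate; fluorescence intensity at 0.5 h post-dose; 10 uM duplicate primary, conc. series for actives; acetonitrile = negative control/baseline; positive and negative controls on every plate.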

[8] = molecular target: Cytochrome P450 2C18 (Homo sapiens) (UniProt P33260); assay: NVS_ADME_hCYP2C18: NovaScreen (NVS) CYP450-related Enzyme Activity (ADME) Assay for human CYP2C18 (AID 2283103)
Chain of Cytochrome P450 2C18 (Homo sapiens) (P33260 whole entry, looked up): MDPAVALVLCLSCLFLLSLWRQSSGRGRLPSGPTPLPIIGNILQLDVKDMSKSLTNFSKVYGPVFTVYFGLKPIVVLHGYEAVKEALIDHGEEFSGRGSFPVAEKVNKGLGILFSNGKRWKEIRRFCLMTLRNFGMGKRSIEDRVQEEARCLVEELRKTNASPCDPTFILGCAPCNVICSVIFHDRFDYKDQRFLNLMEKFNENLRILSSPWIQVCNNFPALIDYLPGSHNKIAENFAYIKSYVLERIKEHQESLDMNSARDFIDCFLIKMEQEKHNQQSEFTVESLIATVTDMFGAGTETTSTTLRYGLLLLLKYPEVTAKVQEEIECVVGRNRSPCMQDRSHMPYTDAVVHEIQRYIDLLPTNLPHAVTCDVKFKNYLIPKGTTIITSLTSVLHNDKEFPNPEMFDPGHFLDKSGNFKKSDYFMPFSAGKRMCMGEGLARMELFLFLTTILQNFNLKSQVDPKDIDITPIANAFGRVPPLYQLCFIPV
Method in brief: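 Cell-free recombinant human CYP2C18 with fluorogenic substrate; fluorescence intensity read 0.5 h after dosing. Single-point screen at 10 uM in duplicate, then concentration-response up to 20 uM; loss of signal fitted against acetonitrile baseline.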

[9] = molecular target: human CYP2C9, CYP2C9 (gene 1559) (UniProt P11712); assay: NVS_ADME_hCYP2C9: NovaScreen (NVS) CYP450-related Enzyme Activity (ADME) Assay for human CYP2C9 (AID 2283108; active means hit-call score of the fitted dose curve at least 0.9, where 1 is the maximum)
Chain of human CYP2C9, CYP2C9 (gene 1559) (P11712 whole entry, looked up): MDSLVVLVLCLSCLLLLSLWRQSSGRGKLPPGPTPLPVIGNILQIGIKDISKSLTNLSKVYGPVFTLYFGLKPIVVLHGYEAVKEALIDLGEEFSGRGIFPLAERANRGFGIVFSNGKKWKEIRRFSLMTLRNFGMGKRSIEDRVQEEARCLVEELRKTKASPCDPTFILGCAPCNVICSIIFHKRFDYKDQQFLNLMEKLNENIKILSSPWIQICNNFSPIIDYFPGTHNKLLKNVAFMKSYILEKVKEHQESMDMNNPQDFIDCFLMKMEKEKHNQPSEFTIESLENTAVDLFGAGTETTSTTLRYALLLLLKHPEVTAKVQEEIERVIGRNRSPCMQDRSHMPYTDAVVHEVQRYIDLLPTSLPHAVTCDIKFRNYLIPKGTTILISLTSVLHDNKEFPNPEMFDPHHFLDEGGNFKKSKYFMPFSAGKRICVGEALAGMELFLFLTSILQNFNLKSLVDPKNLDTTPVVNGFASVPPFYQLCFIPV
Method in brief: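 Fluorescence readout of CYP2C9 activity (SF9-expressed human enzyme) at 0.75 h. The primary screen used 10 uM in duplicate, with concentration-response follow-up for actives; acetonitrile was the negative control.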

[10] = molecular target: Cytochrome P450 2C19 (Homo sapiens) (UniProt P33261); assay: NVS_ADME_hCYP2C19: NovaScreen (NVS) CYP450-related Enzyme Activity (ADME) Assay for human CYP2C19 (AID 2283113; active means hit-call score of the fitted dose curve at least 0.9, where 1 is the maximum;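 on AC50: potency for inhibition seen as loss of fluorescent signal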)
Method in brief: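 Fluorescence intensity was measured 1 hour after chemicals were added to insect-cell-derived recombinant CYP2C19 with fluorogenic substrate. Decreased signal versus acetonitrile control was taken as reduced enzyme activity; initial testing used 10 uM in duplicate.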

[11] = molecular target: rat CYP2A1, Cyp2a1 (gene 24894) (UniProt P11711); assay: NVS_ADME_rCYP2A1: NovaScreen (NVS) CYP450-related Enzyme Activity (ADME) Assay for rat CYP2A1 (AID 2283114)
Chain of rat CYP2A1, Cyp2a1 (gene 24894) (P11711 whole entry, looked up): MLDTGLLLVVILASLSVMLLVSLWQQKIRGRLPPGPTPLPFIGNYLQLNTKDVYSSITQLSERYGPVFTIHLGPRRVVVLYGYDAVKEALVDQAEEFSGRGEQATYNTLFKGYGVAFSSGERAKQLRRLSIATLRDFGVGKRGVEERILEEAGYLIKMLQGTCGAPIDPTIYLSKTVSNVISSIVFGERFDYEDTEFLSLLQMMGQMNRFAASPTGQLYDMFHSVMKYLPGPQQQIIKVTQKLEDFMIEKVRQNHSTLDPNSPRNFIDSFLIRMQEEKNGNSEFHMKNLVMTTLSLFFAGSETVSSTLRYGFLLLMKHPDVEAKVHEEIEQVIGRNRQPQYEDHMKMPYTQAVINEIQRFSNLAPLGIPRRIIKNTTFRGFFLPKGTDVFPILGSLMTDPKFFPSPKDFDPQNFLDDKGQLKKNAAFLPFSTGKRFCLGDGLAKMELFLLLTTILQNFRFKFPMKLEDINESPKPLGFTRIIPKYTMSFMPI
Method in brief: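 Recombinant rat CYP2A1, cell-free, fluorogenic substrate turnover read by fluorescence intensity 0.75 h after dosing. Primary screen at 10 uM in duplicate; actives rerun as concentration-response up to 20 uM; loss of signal versus acetonitrile control.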

[12] = molecular target: human CYP2D6, CYP2D6 (gene 1565) (UniProt P10635); assay: NVS_ADME_hCYP2D6: NovaScreen (NVS) CYP450-related Enzyme Activity (ADME) Assay for human CYP2D6 (AID 2283107; active means hit-call score of the fitted dose curve at least 0.9, where 1 is the maximum)
Chain of human CYP2D6, CYP2D6 (gene 1565) (P10635 whole entry, looked up): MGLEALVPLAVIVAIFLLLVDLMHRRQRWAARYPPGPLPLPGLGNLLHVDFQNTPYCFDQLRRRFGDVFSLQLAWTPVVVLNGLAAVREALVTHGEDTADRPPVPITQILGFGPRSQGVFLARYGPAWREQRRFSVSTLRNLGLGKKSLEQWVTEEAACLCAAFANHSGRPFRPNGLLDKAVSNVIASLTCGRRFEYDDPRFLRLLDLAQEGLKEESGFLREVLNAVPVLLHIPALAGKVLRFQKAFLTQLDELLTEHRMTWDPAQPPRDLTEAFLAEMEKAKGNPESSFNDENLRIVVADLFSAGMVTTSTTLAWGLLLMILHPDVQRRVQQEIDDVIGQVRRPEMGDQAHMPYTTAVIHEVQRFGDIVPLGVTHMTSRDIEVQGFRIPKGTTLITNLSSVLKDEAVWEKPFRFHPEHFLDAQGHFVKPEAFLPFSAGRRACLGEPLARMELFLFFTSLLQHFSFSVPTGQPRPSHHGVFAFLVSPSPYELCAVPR
Method in brief: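 Insect-cell recombinant enzyme + fluorogenic substrate, cell-free; 1 h incubation; fluorescence intensity readout. Acetonitrile = neg. ctrl/baseline. Single-point 10 uM, duplicate; follow-up concentration series.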

[13] = molecular target: Cytochrome P450 3A4 (Homo sapiens) (UniProt P08684); assay: NVS_ADME_hCYP3A4: NovaScreen (NVS) CYP450-related Enzyme Activity (ADME) Assay for human CYP3A4 (AID 2283110; active means hit-call score of the fitted dose curve at least 0.9, where 1 is the maximum)
Chain of Cytochrome P450 3A4 (Homo sapiens) (P08684 whole entry, looked up): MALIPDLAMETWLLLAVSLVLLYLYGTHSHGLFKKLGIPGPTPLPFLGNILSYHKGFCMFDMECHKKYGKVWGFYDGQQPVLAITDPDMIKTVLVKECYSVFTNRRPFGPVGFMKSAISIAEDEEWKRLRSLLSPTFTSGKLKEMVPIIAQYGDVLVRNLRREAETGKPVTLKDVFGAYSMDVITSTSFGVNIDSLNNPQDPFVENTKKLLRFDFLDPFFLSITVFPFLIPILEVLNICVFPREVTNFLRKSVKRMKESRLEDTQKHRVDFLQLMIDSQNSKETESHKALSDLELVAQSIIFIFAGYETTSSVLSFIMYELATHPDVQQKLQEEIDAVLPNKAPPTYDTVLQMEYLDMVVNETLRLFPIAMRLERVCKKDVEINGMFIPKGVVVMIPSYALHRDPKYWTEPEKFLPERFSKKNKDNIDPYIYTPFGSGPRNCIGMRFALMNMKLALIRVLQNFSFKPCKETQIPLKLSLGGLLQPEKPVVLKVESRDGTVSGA
Method in brief: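 Compounds were first screened in duplicate at 10 uM against recombinant CYP3A4 produced in insect cells, then actives were run in concentration series. Enzyme activity was measured by fluorescence after 0.33 hour, with acetonitrile as baseline.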

[14] = molecular target: human CYP2J2, CYP2J2 (gene 1573) (UniProt P51589); assay: NVS_ADME_hCYP2J2: NovaScreen (NVS) CYP450-related Enzyme Activity (ADME) Assay for human CYP2J2 (AID 2283106; active means hit-call score of the fitted dose curve at least 0.9, where 1 is the maximum)
Chain of human CYP2J2, CYP2J2 (gene 1573) (P51589 whole entry, looked up): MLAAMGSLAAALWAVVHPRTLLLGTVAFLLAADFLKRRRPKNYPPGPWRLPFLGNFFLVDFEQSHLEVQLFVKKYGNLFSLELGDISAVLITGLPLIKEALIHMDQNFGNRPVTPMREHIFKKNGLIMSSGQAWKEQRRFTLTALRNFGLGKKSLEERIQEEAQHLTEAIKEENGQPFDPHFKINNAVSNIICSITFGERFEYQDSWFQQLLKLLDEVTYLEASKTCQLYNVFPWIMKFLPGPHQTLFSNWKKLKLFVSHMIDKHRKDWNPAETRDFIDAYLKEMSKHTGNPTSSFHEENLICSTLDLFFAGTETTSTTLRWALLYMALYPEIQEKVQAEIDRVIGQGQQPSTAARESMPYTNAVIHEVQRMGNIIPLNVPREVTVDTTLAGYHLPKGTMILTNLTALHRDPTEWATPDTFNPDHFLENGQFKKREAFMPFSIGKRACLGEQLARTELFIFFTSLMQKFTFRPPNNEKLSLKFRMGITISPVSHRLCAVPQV
Method in brief: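 Cell-free assay of recombinant CYP2J2 with a fluorogenic substrate, read 1 h after dosing; loss of signal versus acetonitrile. Primary screen at 10 uM in duplicate, then concentration-response up to 20 uM for chemicals passing threshold (e.g., 30% inhibition).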

[15] = molecular target: human CYP1A1, CYP1A1 (gene 1543) (UniProt P04798); assay: NVS_ADME_hCYP1A1: NovaScreen (NVS) CYP450-related Enzyme Activity (ADME) Assay for human CYP1A1 (AID 2283100; active means hit-call score of the fitted dose curve at least 0.9, where 1 is the maximum)
Chain of human CYP1A1, CYP1A1 (gene 1543) (P04798 whole entry, looked up): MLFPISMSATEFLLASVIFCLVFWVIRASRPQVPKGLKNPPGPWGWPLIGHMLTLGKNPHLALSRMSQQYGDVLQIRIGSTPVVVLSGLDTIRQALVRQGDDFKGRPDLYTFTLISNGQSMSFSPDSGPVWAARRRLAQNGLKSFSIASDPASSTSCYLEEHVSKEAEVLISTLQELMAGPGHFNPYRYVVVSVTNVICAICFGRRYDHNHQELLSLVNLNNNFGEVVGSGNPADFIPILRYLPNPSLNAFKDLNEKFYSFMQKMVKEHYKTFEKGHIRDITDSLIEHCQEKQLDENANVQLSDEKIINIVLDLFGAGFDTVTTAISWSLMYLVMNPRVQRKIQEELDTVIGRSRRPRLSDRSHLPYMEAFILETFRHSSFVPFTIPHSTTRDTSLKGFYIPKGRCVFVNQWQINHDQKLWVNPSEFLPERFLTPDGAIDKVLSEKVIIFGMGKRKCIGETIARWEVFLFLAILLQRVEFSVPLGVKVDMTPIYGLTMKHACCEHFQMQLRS
Method in brief: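 Recombinant hCYP1A1 + fluorogenic substrate, cell-free; 1 h; fluorescence read. Single-point 10 uM (duplicate) → concentration series, max 20 uM. Acetonitrile negative control.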

[16] = molecular target: rat CYP1A2, Cyp1a2 (gene 24297) (UniProt P04799); assay: NVS_ADME_rCYP1A2: NovaScreen (NVS) CYP450-related Enzyme Activity (ADME) Assay for rat CYP1A2 (AID 2283115; active means hit-call score of the fitted dose curve at least 0.9, where 1 is the maximum)
Method in brief: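 Cell-free recombinant rat enzyme with fluorogenic substrate, read by fluorescence intensity 1 hour after dosing. Loss of signal versus acetonitrile negative control; primary screen at 10 uM in duplicate, actives followed in concentration series.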

Measured: AC50

Chain of E-selectin (Homo sapiens) (P16581 whole entry, looked up): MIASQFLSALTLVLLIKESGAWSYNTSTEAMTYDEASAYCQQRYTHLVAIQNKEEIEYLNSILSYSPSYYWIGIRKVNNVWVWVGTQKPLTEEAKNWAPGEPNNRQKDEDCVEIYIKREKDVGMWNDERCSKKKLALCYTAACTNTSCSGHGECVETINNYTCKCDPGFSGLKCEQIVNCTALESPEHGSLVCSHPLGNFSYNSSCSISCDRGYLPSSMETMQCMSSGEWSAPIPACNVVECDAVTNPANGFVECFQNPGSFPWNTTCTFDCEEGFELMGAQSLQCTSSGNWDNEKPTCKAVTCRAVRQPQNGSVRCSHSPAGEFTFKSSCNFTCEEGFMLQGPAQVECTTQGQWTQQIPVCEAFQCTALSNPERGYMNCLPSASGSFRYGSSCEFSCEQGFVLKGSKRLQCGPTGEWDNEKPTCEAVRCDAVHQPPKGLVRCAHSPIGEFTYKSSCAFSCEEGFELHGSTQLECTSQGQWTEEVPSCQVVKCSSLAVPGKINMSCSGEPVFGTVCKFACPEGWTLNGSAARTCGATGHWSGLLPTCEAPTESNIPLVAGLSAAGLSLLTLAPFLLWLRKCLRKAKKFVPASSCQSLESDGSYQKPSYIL

Nc1c(Cl)c(F)nc(OCC(=O)O)c1Cl
inactive: [1] | [2] | [3] | [4] | [5] | [6]

CC(C)Oc1cccc(NC(=O)c2ccccc2C(F)(F)F)c1
active: [6] 15.1 µM | [8] 2.66 µM | [9] 3.19 µM | [10] 4.9 µM
inactive: [1] | [2] | [3] | [4] | [5] | [7] | [11]

COC(=O)c1c(C(F)F)nc(C(F)(F)F)c(C2=NCCS2)c1CC(C)C
inactive: [1] | [3] | [5]
active: [2] 20 µM | [4] 12.1 µM | [6] 32.5 µM | [8] 1.88 µM | [10] 1.27 µM

CSC(=O)c1c(C(F)F)nc(C(F)(F)F)c(C(=O)SC)c1CC(C)C
active: [1] 13.9 µM | [2] 13.1 µM | [4] 27.6 µM | [5] 12.7 µM | [6] 14.6 µM | [12] 6.58 µM | [10] 7.01 µM
inactive: [3]

OC(c1ccc(Cl)cc1)(c1ccc(Cl)cc1)C(Cl)(Cl)Cl
active: [1] 30.7 µM | [2] 27.2 µM | [3] 34.4 µM | [4] 20 µM | [5] 27.9 µM | [6] 31.8 µM | [10] 0.806 µM
inactive: [7] | [13]

Nc1cnn(-c2ccccc2)c(=O)c1Cl
inactive: [1] | [2] | [3] | [4] | [5] | [6]

CC(C)N1C(=O)c2ccccc2NS1(=O)=O
inactive: [1] | [2] | [3] | [4] | [5] | [6]

COP(=O)(OC)O/C(C)=C/C(=O)N(C)C
inactive: [1] | [2] | [3] | [4] | [5] | [6] | [10]

Cn1c(-c2ccccc2)cc(-c2ccccc2)[n+]1C
active: [1] 5.52 µM | [2] 4.84 µM | [4] 3.97 µM | [5] 4.04 µM | [12] 5.06 µM
inactive: [3] | [6]

CN/C(=N\[N+](=O)[O-])NCc1cnc(Cl)s1
inactive: [1] | [2] | [3] | [4] | [5] | [6]

COCc1cnc(C2=NC(C)(C(C)C)C(=O)N2)c(C(=O)O)c1 (stereo not given)
inactive: [1] | [2] | [3] | [4] | [5] | [6]
active: [14] 3.83 µM

CC(C)NC(=O)N1CC(=O)N(c2cc(Cl)cc(Cl)c2)C1=O
active: [15] 5.48 µM | [9] 4.01 µM | [10] 2.06 µM
not listed: [11] | [12] | [13] | [14]
inactive: all other assays above

Cc1nc(N(C)C)nc(OC(=O)N(C)C)c1C
inactive: [1] | [2] | [3] | [4] | [5] | [6]

Cc1c(COC(=O)[C@@H]2[C@H](/C=C(\Cl)C(F)(F)F)C2(C)C)cccc1-c1ccccc1
active: [2] 10.3 µM | [5] 9.35 µM | [6] 9.26 µM | [10] 12.9 µM
inactive: [1] | [3] | [4] | [7]

COc1ccc(-c2ccccc2)cc1NNC(=O)OC(C)C
active: [15] 0.597 µM | [8] 0.684 µM | [14] 0.407 µM | [9] 1.07 µM | [10] 0.447 µM
not listed: [7] | [11] | [13] | [16]
inactive: all other assays above

CS(=O)(=O)c1ccc(C(=O)C2C(=O)CCCC2=O)c([N+](=O)[O-])c1
inactive: [1] | [2] | [3] | [4] | [5] | [6]

From PubChem BioAssay (EPA / NIEHS)
